Measured values from PubChem BioAssay AID1159580 (chemical genetic matrix, 2015).
Screen size: about 5,500 compounds; about 2,000 (36%) were called active. About 18% were inconclusive and are not listed. No stated cut-off is given here; in the data, active means normalized growth mostly below about 0.91 (no sharp cut-off); inconclusive means no clear call, values can overlap the other calls; inactive means mostly above about 0.92. The list shows a part of the results.

Assay: chemical genetic growth profiling, strain panel (AID 1159580);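 further: tested at 20 µM; growth read once vehicle control cultures reached saturation at 30 °C; 1 = growth at the plate median or of vehicle wells; lower values mean less growth of the strain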
Details: growth OD

Measured: normalized growth

Cc1ccccc1N1C(=O)c2cc(S(N)(=O)=O)c(Cl)cc2NC1C (stereo not drawn)
inactive: S. cerevisiae deletion strains, locus YKL009W, strain mrt4, active compounds read low 1.01 | S. cerevisiae deletion strains, locus YKL068W, active compounds read low 0.982 | S. cerevisiae deletion strains, locus YKL085W, strain MDH1 (second series), active compounds read low 1.03 | S. cerevisiae deletion strains, locus YKL085W, strain MDH1, active compounds read low 1.03 | S. cerevisiae deletion strains, locus YKL160W, strain elf1, active compounds read low 0.969 | S. cerevisiae deletion strains, locus YKL190W, strain CNB1, active compounds read low 0.994 | S. cerevisiae deletion strains, locus YKR001C, strain vps1, active compounds read low 0.988 | S. cerevisiae deletion strains, locus YKR026C, strain gcn3, active compounds read low 0.94 | S. cerevisiae deletion strains, locus YKR091W, strain srl3, active compounds read low 0.984 | S. cerevisiae deletion strains, locus YLL001W, strain dnm1, active compounds read low 0.969 | S. cerevisiae deletion strains, locus YLL026W, active compounds read low 1 | S. cerevisiae deletion strains, locus YLL041C, strain sdh2, active compounds read low 0.988 | S. cerevisiae deletion strains, locus YLR027C, strain aat2, active compounds read low 0.987 | S. cerevisiae deletion strains, locus YLR039C, strain RIC1, active compounds read low 0.974 | S. cerevisiae deletion strains, locus YLR058C, strain SHM2, active compounds read low 0.987 | S. cerevisiae deletion strains, locus YLR102C, strain apc9, active compounds read low 0.989 | S. cerevisiae deletion strains, locus YLR113W, strain HOG1, active compounds read low 0.985 | S. cerevisiae deletion strains, locus YLR221C, strain rsa3, active compounds read low 0.986 | S. cerevisiae deletion strains, locus YLR258W, strain gsy2, active compounds read low 0.969 | S. cerevisiae deletion strains, locus YLR262C, strain YPT6 (second series), active compounds read low 0.96 | S. cerevisiae deletion strains, locus YLR262C, strain YPT6, active compounds read low 1.01 | S. cerevisiae deletion strains, locus YLR268W, strain sec22, active compounds read low 0.995 | S. cerevisiae deletion strains, locus YLR320W, strain mms22, active compounds read low 1.04 | S. cerevisiae deletion strains, locus YLR330W, strain CHS5, active compounds read low 0.99 | S. cerevisiae deletion strains, locus YLR342W, strain FKS1 (second series), active compounds read low 0.971 | S. cerevisiae deletion strains, locus YLR342W, strain FKS1, active compounds read low 0.983 | S. cerevisiae deletion strains, locus YLR357W, strain rsc2, active compounds read low 0.949 | S. cerevisiae deletion strains, locus YLR370C, strain arc18, active compounds read low 0.98 | S. cerevisiae deletion strains, locus YLR371W, strain rom2, active compounds read low 0.993 | S. cerevisiae deletion strains, locus YLR384C, strain iki3, active compounds read low 0.961 | S. cerevisiae deletion strains, locus YLR418C, strain cdc73, active compounds read low 0.98 | S. cerevisiae deletion strains, locus YML016C, strain PPZ1, active compounds read low 0.985 | S. cerevisiae deletion strains, locus YML032C, strain rad52, active compounds read low 0.994 | S. cerevisiae deletion strains, locus YML120C, strain ndi1, active compounds read low 1 | S. cerevisiae deletion strains, locus YML124C, strain tub3, active compounds read low 0.978 | S. cerevisiae deletion strains, locus YMR058W, strain fet3, active compounds read low 0.988 | S. cerevisiae deletion strains, locus YMR078C, strain ctf18, active compounds read low 0.984 | S. cerevisiae deletion strains, locus YMR125W, strain sto1, active compounds read low 0.921 | S. cerevisiae deletion strains, locus YMR129W, active compounds read low 0.997 | S. cerevisiae deletion strains, locus YMR205C, strain PFK2, active compounds read low 0.982 | S. cerevisiae deletion strains, locus YMR223W, strain ubp8, active compounds read low 0.993 | S. cerevisiae deletion strains, locus YMR231W, strain pep5, active compounds read low 0.974 | S. cerevisiae deletion strains, locus YMR263W, strain SAP30, active compounds read low 1.01 | S. cerevisiae deletion strains, locus YMR307W, strain GAS1, active compounds read low 0.888 | S. cerevisiae deletion strains, locus YNL067W, strain RPL9B, active compounds read low 1.01 | S. cerevisiae deletion strains, locus YNL071W, strain lat1, active compounds read low 1.01 | S. cerevisiae deletion strains, locus YNL128W, strain TEP1, active compounds read low 0.97 | S. cerevisiae deletion strains, locus YNL183C, strain NPR1, active compounds read low 0.93 | S. cerevisiae deletion strains, locus YNL209W, strain ssb2, active compounds read low 0.994 | S. cerevisiae deletion strains, locus YNL233W, strain BNI4, active compounds read low 1.01 | S. cerevisiae deletion strains, locus YNL248C, strain rpa49, active compounds read low 0.909 | S. cerevisiae deletion strains, locus YNL250W, strain rad50, active compounds read low 0.98 | S. cerevisiae deletion strains, locus YNL271C, strain bni1, active compounds read low 0.983 | S. cerevisiae deletion strains, locus YNL298W, strain CLA4, active compounds read low 0.996 | S. cerevisiae deletion strains, locus YNL307C, strain MCK1, active compounds read low 0.996 | S. cerevisiae deletion strains, locus YNL322C, strain KRE1 (second series), active compounds read low 0.98 | S. cerevisiae deletion strains, locus YNR049C, strain mso1, active compounds read low 0.992 | S. cerevisiae deletion strains, locus YNR052C, strain pop2, active compounds read low 0.995 | S. cerevisiae deletion strains, locus YOL006C, strain TOP1, active compounds read low 0.997 | S. cerevisiae deletion strains, locus YOL012C, strain htz1 0.785 | S. cerevisiae deletion strains, locus YOL147C, strain pex11, active compounds read low 0.987 | S. cerevisiae deletion strains, locus YOR001W, strain rrp6, active compounds read low 0.957 | S. cerevisiae deletion strains, locus YOR061W, strain CKA2, active compounds read low 0.993 | S. cerevisiae deletion strains, locus YOR069W, strain VPS5, active compounds read low 0.986 | S. cerevisiae deletion strains, locus YOR070C, strain gyp1, active compounds read low 0.999 | S. cerevisiae deletion strains, locus YOR080W, strain dia2, active compounds read low 0.961 | S. cerevisiae deletion strains, locus YOR083W, strain WHI5, active compounds read low 0.986 | S. cerevisiae deletion strains, locus YOR106W, strain vam3, active compounds read low 0.957 | S. cerevisiae deletion strains, locus YOR136W, strain idh2, active compounds read low 0.99 | S. cerevisiae deletion strains, locus YOR144C, strain elg1, active compounds read low 0.987 | S. cerevisiae deletion strains, locus YOR184W, strain ser1, active compounds read low 1.01 | S. cerevisiae deletion strains, locus YOR231W, strain MKK1, active compounds read low 0.974 | S. cerevisiae deletion strains, locus YOR265W, strain rbl2, active compounds read low 0.995 | S. cerevisiae deletion strains, locus YOR270C, strain vph1, active compounds read low 0.938 | S. cerevisiae deletion strains, locus YOR290C, strain snf2, active compounds read low 0.995 | S. cerevisiae deletion strains, locus YOR316C, strain cot1, active compounds read low 0.983 | S. cerevisiae deletion strains, locus YPL051W, strain arl3, active compounds read low 1.01 | S. cerevisiae deletion strains, locus YPL078C, strain atp4, active compounds read low 0.957 | S. cerevisiae deletion strains, locus YPL106C, strain sse1, active compounds read low 0.956 | S. cerevisiae deletion strains, locus YPL240C, strain hsp82, active compounds read low 0.986 | S. cerevisiae deletion strains, locus YPL241C, strain CIN2, active compounds read low 0.992 | S. cerevisiae deletion strains, locus YPL256C, strain CLN2, active compounds read low 0.954 | S. cerevisiae deletion strains, locus YPR119W, strain clb2, active compounds read low 0.987 | S. cerevisiae deletion strains, locus YPR141C, strain kar3, active compounds read low 0.975 | S. cerevisiae deletion strains, locus YPR163C, strain tif3, active compounds read low 0.981 | S. cerevisiae deletion strains, locus YPR167C, strain met16, active compounds read low 0.992 | S. cerevisiae deletion strains, strain wtn01, active compounds read low 0.991 | S. cerevisiae strains, strain wild type, active compounds read low 0.943
